Assay results as given in PubChem BioAssay (NCI).
This is part of a sample that, as a whole, favours compounds with a hit. Of some 83,000 tested, about 20% had one in any assay.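 In brief: 96-well plates, 48 h treatment, single concentration, percent growth endpoint.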 Active and inactive are the calls of the source. Rule for the calls: active = growth percent below 10; inactive = the rest.

Columns and labels:
Assay in all cases: NCI-60 one-dose screen, 48 h (100 = growth as untreated, 0 = no growth, -100 = all killed)
RPMI-8226 leukemia = settings: 10 µM unless noted
OVCAR-8 ovarian = settings: 10 µM unless noted
OVCAR-5 ovarian = settings: 10 µM unless noted
OVCAR-4 ovarian = settings: 10 µM unless noted
SK-OV-3 ovarian = settings: 10 µM unless noted
IGROV1 ovarian = settings: 10 µM unless noted
OVCAR-3 ovarian = settings: 10 µM unless noted
HS 578T breast = settings: 10 µM
NCI/ADR-RES ovarian = settings: 10 µM unless noted
T-47D breast = settings: 10 µM unless noted
BT-549 breast = settings: 10 µM unless noted
MDA-MB-435 melanoma = settings: 10 µM unless noted
SW-620 colon = settings: 10 µM unless noted
MCF7 breast = settings: 10 µM unless noted
HCT-116 colon = settings: 10 µM unless noted
HCC-2998 colon = settings: 10 µM unless noted
KM12 colon = settings: 10 µM unless noted

Measured: growth

COc1c(B(O)O)cccc1-c1nc2ccc3[nH]ncc3c2c2c1CCCC2
active: RPMI-8226 leukemia 7.44% | SK-OV-3 ovarian 6.76% | BT-549 breast 7.15% | SW-620 colon 8.47% | MCF7 breast 2.24% | HCT-116 colon 6% | KM12 colon 1.71%
inactive: OVCAR-8 ovarian 17% | OVCAR-5 ovarian 29.5% | OVCAR-4 ovarian 74.2% | IGROV1 ovarian 13.8% | OVCAR-3 ovarian 19.3% | HS 578T breast 14.6% | NCI/ADR-RES ovarian 50.7% | T-47D breast 39.2% | MDA-MB-435 melanoma 38.4% | HCC-2998 colon 53.3%

COc1cc(C2Nc3ccccc3S2)cc(CN2CCOCC2)c1O (stereo unspecified)
active: MDA-MB-435 melanoma 0.594%
inactive: RPMI-8226 leukemia 81.1% | OVCAR-8 ovarian 88.9% | OVCAR-5 ovarian 122% | OVCAR-4 ovarian 87.5% | SK-OV-3 ovarian 83.3% | IGROV1 ovarian 39% | OVCAR-3 ovarian 52% | HS 578T breast 72.2% | NCI/ADR-RES ovarian 34.2% | T-47D breast 88.4% | BT-549 breast 84.9% | SW-620 colon 50.7% | MCF7 breast 50.6% | HCT-116 colon 53.2% | HCC-2998 colon 86.4% | KM12 colon 55.4%

NC(=O)Nc1ccc2ncnc(Nc3cccc(O)c3)c2c1
inactive: RPMI-8226 leukemia 112% | OVCAR-8 ovarian 98.9% | OVCAR-5 ovarian 98.1% | OVCAR-4 ovarian 112% | SK-OV-3 ovarian 87.5% | IGROV1 ovarian 107% | OVCAR-3 ovarian 82.8% | HS 578T breast 105% | NCI/ADR-RES ovarian 96.7% | T-47D breast 76.6% | BT-549 breast 108% | MDA-MB-435 melanoma 101% | SW-620 colon 99.1% | MCF7 breast 97.3% | HCT-116 colon 109% | HCC-2998 colon 102% | KM12 colon 96.1%

c1ccc(C(Nc2ccccn2)(c2ccccc2)c2ccccc2)cc1
inactive: RPMI-8226 leukemia 34.7% | OVCAR-8 ovarian 70.4% | OVCAR-5 ovarian 77.6% | OVCAR-4 ovarian 79.9% | SK-OV-3 ovarian 67.5% | IGROV1 ovarian 88.7% | OVCAR-3 ovarian 82% | HS 578T breast 93.4% | NCI/ADR-RES ovarian 63.3% | T-47D breast 72.7% | BT-549 breast 99.2% | MDA-MB-435 melanoma 96.5% | SW-620 colon 84.4% | MCF7 breast 62.4% | HCT-116 colon 65.7% | HCC-2998 colon 82.6% | KM12 colon 71.9%

CCCCCCCCCCCCCCCCCC1=NC(C)(C)CN1C(C)(C)CO
active: RPMI-8226 leukemia -35.3% | OVCAR-8 ovarian -80.4% | OVCAR-4 ovarian 3.31% | SK-OV-3 ovarian -40% | IGROV1 ovarian -83.8% | OVCAR-3 ovarian -1.05% | NCI/ADR-RES ovarian -7.97% | T-47D breast -19.5% | MDA-MB-435 melanoma -68.7% | SW-620 colon -100% | MCF7 breast -81% | HCT-116 colon -100% | HCC-2998 colon -100% | KM12 colon -100%
inactive: OVCAR-5 ovarian 37.9% | HS 578T breast 15.3% | BT-549 breast 64.7%

O=c1[nH]c2cc(Cl)c(Cl)cc2o1
inactive: RPMI-8226 leukemia 111% | OVCAR-8 ovarian 104% | OVCAR-5 ovarian 113% | OVCAR-4 ovarian 106% | SK-OV-3 ovarian 107% | IGROV1 ovarian 138% | OVCAR-3 ovarian 102% | HS 578T breast 100% | NCI/ADR-RES ovarian 116% | T-47D breast 121% | BT-549 breast 132% | MDA-MB-435 melanoma 103% | SW-620 colon 98.9% | MCF7 breast 105% | HCT-116 colon 98.9% | HCC-2998 colon 117% | KM12 colon 111%

COc1ccc(/C=C2\CCCC3=C2N=C2SC(C)=NN2C3c2ccc(OC)c(OC)c2)cc1OC (stereo unspecified)
inactive: OVCAR-5 ovarian 26.5% | OVCAR-4 ovarian 41.4% | SK-OV-3 ovarian 62.8% | IGROV1 ovarian 30.4% | OVCAR-3 ovarian 23.8% | HS 578T breast 86.2% | NCI/ADR-RES ovarian 17.7% | T-47D breast 48.3% | BT-549 breast 33.9% | MDA-MB-435 melanoma 11.6% | SW-620 colon 27.3% | MCF7 breast 19.3% | HCC-2998 colon 30.5% | KM12 colon 15.5%
active: RPMI-8226 leukemia -24.9% | OVCAR-8 ovarian -4.14% | HCT-116 colon -28.1%

O=C(/C=C/c1cc([N+](=O)[O-])ccc1Cl)c1ccccc1
active: SW-620 colon 6.41% | HCT-116 colon -100% | KM12 colon 5.35%
inactive: RPMI-8226 leukemia 20.9% | OVCAR-8 ovarian 96.3% | OVCAR-5 ovarian 96.1% | OVCAR-4 ovarian 97.2% | SK-OV-3 ovarian 95.4% | IGROV1 ovarian 70.5% | OVCAR-3 ovarian 102% | HS 578T breast 98.6% | NCI/ADR-RES ovarian 93.6% | T-47D breast 72.3% | BT-549 breast 86.3% | MDA-MB-435 melanoma 86% | MCF7 breast 20.6% | HCC-2998 colon 103%

Cc1nc2n[nH]c(N)c2nc1C
inactive: RPMI-8226 leukemia 106% | OVCAR-8 ovarian 95.1% | OVCAR-5 ovarian 102% | OVCAR-4 ovarian 106% | SK-OV-3 ovarian 104% | IGROV1 ovarian 97.9% | OVCAR-3 ovarian 104% | HS 578T breast 114% | NCI/ADR-RES ovarian 103% | T-47D breast 101% | BT-549 breast 118% | MDA-MB-435 melanoma 107% | SW-620 colon 108% | MCF7 breast 94.8% | HCT-116 colon 109% | HCC-2998 colon 103% | KM12 colon 106%

O=C1C2=C(C(=O)c3c(O)ccc(O)c31)N(c1ccc(N3CCOCC3)nc1)Cc1ccccc1O2
inactive: SK-OV-3 ovarian 15.2% | HS 578T breast 27.5%
active: RPMI-8226 leukemia -20.6% | OVCAR-8 ovarian -10.6% | OVCAR-5 ovarian -45.2% | OVCAR-4 ovarian -97.8% | IGROV1 ovarian -70.5% | OVCAR-3 ovarian -97.3% | NCI/ADR-RES ovarian 5.43% | T-47D breast -41% | BT-549 breast -78.5% | MDA-MB-435 melanoma -28.6% | SW-620 colon -54.3% | MCF7 breast -34.2% | HCT-116 colon -84.5% | HCC-2998 colon -66.3% | KM12 colon -34.9%

COc1ccc(C(=O)C(CN(C)C)c2ccccc2)cc1 (stereo unspecified)
inactive: OVCAR-8 ovarian 17% | OVCAR-5 ovarian 44.3% | OVCAR-4 ovarian 33.4% | SK-OV-3 ovarian 110% | BT-549 breast 12.9% | MDA-MB-435 melanoma 25.4% | HCC-2998 colon 93.9%
active: RPMI-8226 leukemia 9.15% | IGROV1 ovarian 1.31% | OVCAR-3 ovarian 0.0357% | HS 578T breast -13.8% | NCI/ADR-RES ovarian 9.35% | T-47D breast 9.93% | SW-620 colon -84.7% | MCF7 breast -1.32% | HCT-116 colon -99.1% | KM12 colon 6.49%

CC1=NC(c2ccc(Cl)cc2)C2=C(N1)/C(=C/c1ccc(Cl)cc1)CCC2 (stereo unspecified)
active: RPMI-8226 leukemia -1.96% | HCT-116 colon -39.9%
inactive: OVCAR-8 ovarian 79% | OVCAR-5 ovarian 114% | OVCAR-4 ovarian 83.6% | SK-OV-3 ovarian 109% | IGROV1 ovarian 98.8% | OVCAR-3 ovarian 104% | HS 578T breast 97.9% | NCI/ADR-RES ovarian 98% | T-47D breast 82.5% | BT-549 breast 66% | MDA-MB-435 melanoma 22.4% | SW-620 colon 82.1% | MCF7 breast 31.3% | HCC-2998 colon 41.5% | KM12 colon 38%

COc1ccc(CCN2COc3c([C@@H](C)CCC=C(C)C)ccc(C)c3C2)cc1OC
inactive: RPMI-8226 leukemia 28.5% | OVCAR-8 ovarian 72.1% | OVCAR-5 ovarian 83% | OVCAR-4 ovarian 39.7% | SK-OV-3 ovarian 82.6% | IGROV1 ovarian 68.3% | OVCAR-3 ovarian 30.2% | HS 578T breast 76.9% | NCI/ADR-RES ovarian 44.6% | BT-549 breast 87.9% | MDA-MB-435 melanoma 61.4% | SW-620 colon 40.4% | MCF7 breast 40.6% | HCT-116 colon 25.9% | KM12 colon 51.8%
active: T-47D breast -23% | HCC-2998 colon -70.3%

COc1ccc(-c2cnc3ccnn3c2-c2cc(OC)c(OC)c(OC)c2)cc1
active: OVCAR-3 ovarian -37.9% | MDA-MB-435 melanoma -38.5%
inactive: RPMI-8226 leukemia 23.9% | OVCAR-8 ovarian 47% | OVCAR-5 ovarian 66.1% | OVCAR-4 ovarian 75.4% | SK-OV-3 ovarian 32% | IGROV1 ovarian 62.3% | HS 578T breast 16.7% | NCI/ADR-RES ovarian 27.4% | T-47D breast 22.2% | BT-549 breast 66.7% | SW-620 colon 16.1% | MCF7 breast 25.4% | HCT-116 colon 27.5% | HCC-2998 colon 80.8% | KM12 colon 16.1%

ClCc1cccc(CSc2ncnc3c2ncn3Cc2cccc(CCl)c2)c1
inactive: OVCAR-5 ovarian 116% | SK-OV-3 ovarian 65.5% | IGROV1 ovarian 14% | OVCAR-3 ovarian 28.4% | HS 578T breast 47.7% | MCF7 breast 13.3% | KM12 colon 57.9%
active: RPMI-8226 leukemia -10.6% | OVCAR-8 ovarian -16.4% | OVCAR-4 ovarian 8.74% | NCI/ADR-RES ovarian -6.49% | T-47D breast -64.7% | BT-549 breast -69.6% | MDA-MB-435 melanoma 9.56% | SW-620 colon -45.6% | HCT-116 colon -79.6% | HCC-2998 colon -71.7%

CN1CCN(c2ccc(N3Cc4ccccc4OC4=C3C(=O)c3c(O)ccc(O)c3C4=O)cn2)CC1
inactive: SK-OV-3 ovarian 26% | HS 578T breast 23.5%
active: RPMI-8226 leukemia -7.62% | OVCAR-8 ovarian 2.15% | OVCAR-5 ovarian -32.5% | OVCAR-4 ovarian -97.2% | IGROV1 ovarian -59.3% | OVCAR-3 ovarian -99.6% | NCI/ADR-RES ovarian 5.09% | T-47D breast -32.7% | BT-549 breast -78.8% | MDA-MB-435 melanoma 0.932% | SW-620 colon -61.1% | MCF7 breast -39.2% | HCT-116 colon -80.9% | HCC-2998 colon -65.8% | KM12 colon -53.2%

Cn1c(=O)c2c3c(oc2c2ccccc21)C(=O)c1ccccc1C3=O
active: OVCAR-4 ovarian 4.38% | T-47D breast 9.7%
inactive: RPMI-8226 leukemia 51.1% | OVCAR-8 ovarian 85.3% | OVCAR-5 ovarian 120% | SK-OV-3 ovarian 93.6% | IGROV1 ovarian 68.7% | OVCAR-3 ovarian 21.6% | HS 578T breast 93.2% | NCI/ADR-RES ovarian 76.9% | BT-549 breast 77.4% | MDA-MB-435 melanoma 104% | SW-620 colon 86.2% | MCF7 breast 68.4% | HCT-116 colon 71.7% | HCC-2998 colon 102% | KM12 colon 91.5%

CC1CN(CCCOC(=O)Nc2ccc(Cl)cc2)CCN1C(C)(C)C (stereo unspecified)
inactive: RPMI-8226 leukemia 100% | OVCAR-8 ovarian 104% | OVCAR-5 ovarian 105% | OVCAR-4 ovarian 111% | SK-OV-3 ovarian 93.8% | IGROV1 ovarian 100% | OVCAR-3 ovarian 104% | HS 578T breast 116% | NCI/ADR-RES ovarian 99.6% | T-47D breast 90% | BT-549 breast 101% | MDA-MB-435 melanoma 102% | SW-620 colon 110% | MCF7 breast 99% | HCT-116 colon 100% | HCC-2998 colon 101% | KM12 colon 106%
